Reference: PubChem BioAssay (NCI)
This is part of a sample that, as a whole, favours compounds with a hit. Of some 83,000 tested, about 20% had one in any assay.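 Cells were grown in 96-well plates and exposed to the test compound at a single concentration for 48 hours; results are reported as percent growth, with values below 10 considered active.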 Activity calls are given as the source filed them.

Tests used:
Assay in all cases: NCI-60 one-dose screen, 48 h (100 = growth as untreated, 0 = no growth, -100 = all killed)
Conditions in all cases: 10 µM unless noted
HCT-15 colon = test system: HCT-15 colon
HT29 colon = test system: HT29 colon
SNB-75 CNS = test system: SNB-75 CNS
SNB-19 CNS = test system: SNB-19 CNS
U251 CNS = test system: U251 CNS
PC-3 prostate = test system: PC-3 prostate
SK-MEL-5 melanoma = test system: SK-MEL-5 melanoma
UACC-62 melanoma = test system: UACC-62 melanoma
LOX IMVI melanoma = test system: LOX IMVI melanoma
SK-MEL-28 melanoma = test system: SK-MEL-28 melanoma
SK-MEL-2 melanoma = test system: SK-MEL-2 melanoma
EKVX NSCLC = test system: EKVX NSCLC
SN12C renal = test system: SN12C renal
UO-31 renal = test system: UO-31 renal
TK-10 renal = test system: TK-10 renal
ACHN renal = test system: ACHN renal
CAKI-1 renal = test system: CAKI-1 renal
A498 renal = test system: A498 renal
CCRF-CEM leukemia = test system: CCRF-CEM leukemia
MOLT-4 leukemia = test system: MOLT-4 leukemia

Measured: growth

COc1ccc(Cl)cc1Nc1nc(C(F)(F)F)ccc1C(=O)N/N=C/c1ccc([N+](=O)[O-])cc1
inactive: SNB-75 CNS 29.5% | SNB-19 CNS 22.9% | UACC-62 melanoma 17.3% | SK-MEL-28 melanoma 22.8% | TK-10 renal 10.5%
active: HCT-15 colon 3.38% | HT29 colon 2.62% | U251 CNS -27% | PC-3 prostate -5.64% | SK-MEL-5 melanoma -17.7% | LOX IMVI melanoma -32.8% | SK-MEL-2 melanoma -8.38% | EKVX NSCLC 0.805% | SN12C renal 5.05% | UO-31 renal -1.49% | ACHN renal -9.86% | CAKI-1 renal 4.56% | A498 renal 3.24% | CCRF-CEM leukemia 9.15% | MOLT-4 leukemia 2.93%

C=CCN=c1sc(-c2ccc3ccccc3c2)cn1NC(=O)c1cc2ccc1CCc1ccc(cc1)CC2
active: SK-MEL-5 melanoma -10.1%
inactive: HCT-15 colon 49.5% | HT29 colon 30.1% | SNB-75 CNS 53.3% | SNB-19 CNS 66.8% | U251 CNS 53.9% | PC-3 prostate 37.8% | UACC-62 melanoma 52.7% | LOX IMVI melanoma 59.9% | SK-MEL-28 melanoma 72.2% | SK-MEL-2 melanoma 85.6% | EKVX NSCLC 58.2% | SN12C renal 74.3% | UO-31 renal 42.3% | TK-10 renal 79.7% | ACHN renal 72.3% | CAKI-1 renal 60.9% | A498 renal 62.7% | CCRF-CEM leukemia 41.2%

CCCC(=O)NC(c1ccc2c(c1)OCO2)c1cc(Cl)c2cccnc2c1O (centres undefined)
active: SNB-75 CNS 6.73% | UO-31 renal -8.37%
inactive: HCT-15 colon 30.9% | HT29 colon 21.2% | SNB-19 CNS 23.7% | U251 CNS 17.3% | PC-3 prostate 34.5% | SK-MEL-5 melanoma 37.5% | UACC-62 melanoma 11% | LOX IMVI melanoma 23.4% | SK-MEL-28 melanoma 46.1% | SK-MEL-2 melanoma 58.7% | EKVX NSCLC 30.1% | SN12C renal 38.1% | TK-10 renal 37.6% | ACHN renal 18.1% | CAKI-1 renal 18.1% | A498 renal 43.6% | CCRF-CEM leukemia 13.2%

CCCCn1c(NC(C)=O)c(S(=O)(=O)c2ccccc2)c2nc3ccccc3nc21
inactive: HCT-15 colon 101% | HT29 colon 124% | SNB-75 CNS 89.8% | SNB-19 CNS 98.7% | U251 CNS 103% | PC-3 prostate 96% | SK-MEL-5 melanoma 100% | UACC-62 melanoma 97.8% | LOX IMVI melanoma 101% | SK-MEL-28 melanoma 122% | SK-MEL-2 melanoma 121% | EKVX NSCLC 95.5% | SN12C renal 103% | UO-31 renal 92% | TK-10 renal 99.7% | ACHN renal 106% | CAKI-1 renal 104% | A498 renal 87.3% | CCRF-CEM leukemia 77.7% | MOLT-4 leukemia 82.5%

O=C1/C(=C/c2c[nH]c(=O)[nH]c2=O)SC(=S)N1Cc1ccccc1
inactive: HCT-15 colon 104% | HT29 colon 101% | SNB-75 CNS 80.1% | SNB-19 CNS 95.2% | U251 CNS 97.7% | PC-3 prostate 98.9% | SK-MEL-5 melanoma 100% | UACC-62 melanoma 91.5% | LOX IMVI melanoma 99.8% | SK-MEL-28 melanoma 103% | SK-MEL-2 melanoma 103% | EKVX NSCLC 74.6% | SN12C renal 95.5% | UO-31 renal 75.8% | TK-10 renal 102% | ACHN renal 102% | CAKI-1 renal 93.6% | A498 renal 99.9% | CCRF-CEM leukemia 104%

COc1ccc(C2CC(c3ccccc3)=NN2C(=O)c2cc(OC)c(OC)c(OC)c2)cc1O (centres undefined)
inactive: HCT-15 colon 16.2% | HT29 colon 36% | SNB-75 CNS 34.7% | SNB-19 CNS 47.3% | U251 CNS 20.6% | PC-3 prostate 22.5% | SK-MEL-5 melanoma 22.4% | UACC-62 melanoma 25.9% | LOX IMVI melanoma 42.9% | SK-MEL-28 melanoma 64.9% | SK-MEL-2 melanoma 76.5% | EKVX NSCLC 46.7% | SN12C renal 37.5% | UO-31 renal 30.3% | TK-10 renal 63.2% | ACHN renal 37.5% | CAKI-1 renal 52.9% | A498 renal 17.3%

O=C(O)CC(C(=O)O)/C(=C\c1ccccc1)c1ccccc1 (centres undefined)
inactive: HCT-15 colon 107% | HT29 colon 114% | SNB-75 CNS 83.2% | SNB-19 CNS 109% | U251 CNS 99.8% | PC-3 prostate 96.6% | SK-MEL-5 melanoma 94.8% | UACC-62 melanoma 101% | LOX IMVI melanoma 99.1% | SK-MEL-28 melanoma 103% | SK-MEL-2 melanoma 109% | EKVX NSCLC 110% | SN12C renal 104% | UO-31 renal 89.1% | TK-10 renal 108% | ACHN renal 104% | CAKI-1 renal 103% | A498 renal 93% | CCRF-CEM leukemia 94.6%

Cc1c2cnccc2c(C)c2c1c1cc(CO)ccc1n2C
active: HCT-15 colon -10.9% | HT29 colon -16.3% | SNB-75 CNS -45.1% | SNB-19 CNS -22.2% | U251 CNS -38.1% | PC-3 prostate -9.48% | SK-MEL-5 melanoma -96.8% | UACC-62 melanoma -74.7% | LOX IMVI melanoma -63.5% | SK-MEL-28 melanoma -69.5% | SK-MEL-2 melanoma -75.5% | EKVX NSCLC -15.2% | SN12C renal -33.8% | UO-31 renal -32.6% | TK-10 renal -27.7% | ACHN renal -36.4% | CAKI-1 renal -28.3% | A498 renal -67.1% | CCRF-CEM leukemia -7.79% | MOLT-4 leukemia -10.8%

O=C1c2cccnc2C(=O)c2c1c(C(=O)OCCc1ccccn1)c1ccccn21
inactive: EKVX NSCLC 25.4%
active: HCT-15 colon -75.9% | HT29 colon -75% | SNB-75 CNS -85.3% | SNB-19 CNS -38.7% | U251 CNS -82.5% | PC-3 prostate -3.59% | SK-MEL-5 melanoma -94.2% | UACC-62 melanoma -55.6% | LOX IMVI melanoma -50% | SK-MEL-28 melanoma -33.3% | SK-MEL-2 melanoma -35.4% | SN12C renal -33.4% | UO-31 renal -48.7% | TK-10 renal -43.9% | ACHN renal -48.5% | CAKI-1 renal 8.74% | A498 renal -57% | CCRF-CEM leukemia -14.1% | MOLT-4 leukemia -0.142%

C/C(=N\Nc1ccccc1)c1ccc(NC2=CC(=O)c3ccccc3C2=O)cc1
active: SK-MEL-5 melanoma -10.5% | UACC-62 melanoma -7.92%
inactive: HCT-15 colon 31.9% | HT29 colon 75.3% | SNB-75 CNS 51.1% | SNB-19 CNS 85.7% | U251 CNS 45.8% | PC-3 prostate 40.1% | LOX IMVI melanoma 21.4% | SK-MEL-28 melanoma 65.9% | SK-MEL-2 melanoma 55.6% | EKVX NSCLC 74% | SN12C renal 63.5% | UO-31 renal 38.8% | TK-10 renal 81.5% | ACHN renal 48.2% | CAKI-1 renal 43.8% | A498 renal 110% | CCRF-CEM leukemia 62.7% | MOLT-4 leukemia 63%

Cc1ccc(S(=O)(=O)OC[C@]23CCC(C)(C)C[C@H]2C2=CC[C@@H]4[C@@]5(C)CCCNC(C)(C)[C@@H]5CC[C@@]4(C)[C@]2(C)CC3)cc1
active: HCT-15 colon -50.9% | HT29 colon -59.3% | U251 CNS -81.1% | LOX IMVI melanoma -87.7%
inactive: SNB-75 CNS 86.4% | SNB-19 CNS 85.7% | PC-3 prostate 53.9% | SK-MEL-5 melanoma 91.5% | UACC-62 melanoma 89.7% | SK-MEL-28 melanoma 99.8% | SK-MEL-2 melanoma 102% | EKVX NSCLC 83% | SN12C renal 46.4% | UO-31 renal 60.2% | TK-10 renal 73% | ACHN renal 48.6% | CAKI-1 renal 41.9% | A498 renal 95.4% | CCRF-CEM leukemia 34.5% | MOLT-4 leukemia 12.9%

CCN1C(=O)N(CC)C2C1NN=c1s/c(=C\c3ccc(OC)cc3)c(=O)n12 (centres undefined)
active: HT29 colon 3.44% | U251 CNS 7.45% | SK-MEL-5 melanoma -10.8% | CCRF-CEM leukemia 9.06%
inactive: HCT-15 colon 10.3% | SNB-75 CNS 23% | SNB-19 CNS 26.9% | PC-3 prostate 26.5% | UACC-62 melanoma 23.9% | LOX IMVI melanoma 17.1% | SK-MEL-28 melanoma 56.4% | SK-MEL-2 melanoma 34.5% | EKVX NSCLC 51.9% | SN12C renal 24.9% | UO-31 renal 39.3% | TK-10 renal 66.2% | ACHN renal 28.5% | CAKI-1 renal 25.5% | A498 renal 11.8% | MOLT-4 leukemia 14%

Cc1ccc(O)c(NC(=O)c2cccc(Nc3ccnc(C(F)(F)F)c3)c2)c1
active: CCRF-CEM leukemia -1.16% | MOLT-4 leukemia -4.89%
inactive: HCT-15 colon 80% | HT29 colon 101% | SNB-75 CNS 85% | SNB-19 CNS 90.5% | U251 CNS 83.6% | PC-3 prostate 68% | SK-MEL-5 melanoma 20.7% | UACC-62 melanoma 30.8% | LOX IMVI melanoma 66.9% | SK-MEL-28 melanoma 100% | SK-MEL-2 melanoma 82.7% | EKVX NSCLC 41.7% | SN12C renal 39.9% | UO-31 renal 29.3% | TK-10 renal 92.2% | ACHN renal 57.8% | CAKI-1 renal 41.6% | A498 renal 96.1%

O=C1Nc2ccccc2/C1=N/N1C(=O)CN(CCCl)C1=O
inactive: HCT-15 colon 105% | HT29 colon 99.1% | SNB-75 CNS 86.8% | SNB-19 CNS 97.1% | U251 CNS 102% | PC-3 prostate 99% | SK-MEL-5 melanoma 97.5% | UACC-62 melanoma 90.5% | LOX IMVI melanoma 100% | SK-MEL-28 melanoma 111% | SK-MEL-2 melanoma 103% | EKVX NSCLC 102% | SN12C renal 94.2% | UO-31 renal 86% | TK-10 renal 102% | ACHN renal 107% | CAKI-1 renal 89.1% | A498 renal 95.6% | CCRF-CEM leukemia 99.3% | MOLT-4 leukemia 99.9%

Cc1cc2oc(/C=C/c3ccccc3)cc(=O)c2c(C)c1Cl
inactive: HCT-15 colon 95.7% | HT29 colon 107% | SNB-75 CNS 116% | SNB-19 CNS 89.8% | U251 CNS 94.3% | PC-3 prostate 96.7% | SK-MEL-5 melanoma 96% | UACC-62 melanoma 90.5% | LOX IMVI melanoma 109% | SK-MEL-28 melanoma 94.6% | SK-MEL-2 melanoma 103% | EKVX NSCLC 101% | SN12C renal 99.1% | UO-31 renal 94.4% | TK-10 renal 91.6% | ACHN renal 110% | CAKI-1 renal 84.6% | A498 renal 142% | CCRF-CEM leukemia 99.2% | MOLT-4 leukemia 62.6%

C=C1C(=O)O[C@H]2[C@H]1CC/C(CNC(=O)Cc1c[nH]c3ccccc13)=C\CC[C@@]1(C)O[C@@H]21
inactive: HCT-15 colon 15.6% | SNB-75 CNS 73.9% | SNB-19 CNS 57.5% | U251 CNS 43.9% | PC-3 prostate 49.9% | SK-MEL-5 melanoma 42.1% | SK-MEL-2 melanoma 33.5% | EKVX NSCLC 79.3% | SN12C renal 13.9% | UO-31 renal 34.9% | CAKI-1 renal 14.7% | A498 renal 41.2%
active: HT29 colon 1.86% | UACC-62 melanoma -23.5% | LOX IMVI melanoma -75.3% | SK-MEL-28 melanoma -29.9% | TK-10 renal -35.9% | ACHN renal 3.84% | CCRF-CEM leukemia -35.9% | MOLT-4 leukemia -4.65%
